Compound activity from PubChem.
DUSP3 inh = inhibitors of human VHR1 phosphatase (DUSP3); recombinant VHR phosphatase, pNPP absorbance; AID 1654; inhibition, % at 13.3 µM; hit rate 0.52% among 290,000; in the data active = inhibition above about 50%
Vc quorum ag = quorum light induction in luxS cqsA deficient V. cholerae; V. cholerae BH1578 lux reporter, luminescence, 6 h; activation, % at 18.7 µM; hit rate 0.16% among 350,000; AID 588436; in the data active = activation mostly above about 9.7%, no sharp cut-off
CCHF vOTU inh = CCHFV vOTU protease inhibition | Pep-AMC fluorescence | inhibition, % at 11.5 µM | hit rate 0.55% among 370,000; in the data active = inhibition above about 30%
PrPC surface inh = inhibitors of human cell surface prion protein PrPC. TR-FRET read-out. inhibition, % at 13.8 µM. hit rate 0.43% among 370,000. AID 720596; in the data active = inhibition above about 24%
PriA SSB inh = inhibitors of Klebsiella pneumoniae PriA binding to SSB C-terminal tail | AlphaScreen SSBct-PriA binding, biotinylated peptide | inhibition, % at 33 µM | hit rate 0.6% among 430,000 | AID 1272365; in the data active = inhibition mostly above about 37%, no sharp cut-off; inactive = mostly below about 20%
TcdB inh = TcdB glycohydrolase inhibition; P18177; TcdB glycohydrolase enzymatic assay, plate reader; inhibition, % at 9.99 µM; hit rate 0.24% among 350,000; in the data active = inhibition above about 10%
PrPC TRFRET cf = confirmation of inhibitors of cell surface human prion protein | shares compounds with PrPC surface inh | cell surface PrPC level, TR-FRET | inhibition, % at 13.8 µM | hit rate 65% among 1,500 | AID 743200; in the data active = inhibition above about 25%
LD9 tox = LD9 cell cytotoxicity, PrPc inhibitor counter-screen; shares compounds with PrPC surface inh; hit rate 29% among 1,500; AID 743201; LD9 cells cytotoxicity, luminescence viability; inhibition, % at 13.8 µM; in the data active = inhibition above about 9.5%
Numbers stand for hits; i = inactive; nt = no result shown; + = active, no number; ! = not confirmed by another sample. In the library only some 1.5% were active in any assay of this set; here they are far more common.

SMILES	DUSP3 inh	Vc quorum ag	CCHF vOTU inh	PrPC surface inh	PriA SSB inh	TcdB inh	PrPC TRFRET cf	LD9 tox
CC1=CC2OC3CC4OC(=O)C=CC=CC(C(C)O)OCC(O)C(C)CC(=O)OCC2(CC1O)C4(C)C31CO1 (centres undefined)	nt	i	i	88.1	i	i	98.8	60.2
O=C(NCCn1ccnc1-c1ccccn1)NC(c1ccccc1)c1ccccc1	nt	nt	nt	nt	i	nt	nt	nt
COc1ccc2nc(-c3ccc(NS(=O)(=O)c4cccc(C(F)(F)F)c4)cc3)cn2n1	nt	nt	nt	nt	i	nt	nt	nt
Fc1cccc2sc(Nc3nc4c(F)cccc4s3)nc12	i	i	i	37.4	i	nt	69.6	i
Cc1cn2c3c(=O)n(CC(=O)OCc4ccccc4)c(=O)n(C)c3nc2n1Cc1ccco1	nt	nt	nt	nt	i	nt	nt	nt
O=C(OCCC12CC3CC(CC(C3)C1)C2)c1ccc(NCc2cc(O)ccc2O)cc1	nt	i	i	28.1	i	i	45.4	72.2
Oc1ccc(NCc2ccccc2OCc2ccccc2F)cc1	i	i	i	i	i	nt	nt	nt
Cc1ccc(S(=O)(=O)N2C[C@H]3C(=O)C[C@@H](c4ccc(Cl)cc4)N(S(=O)(=O)c4ccc(C)cc4)[C@H]3C[C@H]2c2ccc(Cl)cc2)cc1	nt	nt	i	i	nt	i	nt	nt
O=C(OCC12CC3CC(CC(C3)C1)C2)c1ccc(NCc2cc(O)ccc2O)cc1	nt	i	i	25.3	i	i	26.0	21.7
Cc1ccc2sc(N(Cc3ccccn3)C(=O)CCOc3ccccc3)nc2c1C	nt	nt	nt	nt	i	nt	nt	nt
S=c1nc[nH]c2c1cnn2-c1ccccc1	i	i	i	36.3	i	i	43.2	i
CCCCCCCCN1C(=O)[C@@H](CC(=O)NCCCOCCCC)C[C@@]2(C(=O)OC)C1=C[C@H](C1CCCC1)O[C@@H]2C	nt	nt	i	i	nt	i	nt	nt
COc1cnc(-c2ccccn2)nc1N(C)c1ccccc1	i	i	i	34	98	i	27	23
CC1Oc2ccccc2N(CC(=O)Nc2ccc(F)cc2)C1=O (centres undefined)	i	i	i	i	i	i	nt	nt
COc1ccc(-c2cc(CNc3nc(NC(C)C)nc4cc(-c5ccccc5)sc34)on2)cc1	nt	i	i	25.4	nt	i	40.2	i
COc1ccc(Cl)c2sc(N(CCN(C)C)C(=O)Cc3ccc4c(c3)OCO4)nc12	nt	nt	nt	nt	i	nt	nt	nt
CC(=O)c1sc(C(C)(C)C)cc1NC(=O)c1ccccc1C(=O)O	i	i	i	36.4	i	i	80.6	i
Cc1cccc(Cn2cnc3c(cnn3CCNC(=O)C34CC5CC(CC(C5)C3)C4)c2=O)c1	nt	nt	nt	nt	i	nt	nt	nt
Cc1cc(NC(=O)CCC(=O)N(c2ccccc2)C(C(=O)NC2CCCC2)c2ccccc2)no1 (centres undefined)	i	i	i	35	i	nt	52	i
CN(C)S(=O)(=O)c1ccc(N2CCCC2)c(C(=O)Nc2nc3ccccc3s2)c1	i	i	i	60.5	i	i	60.9	i
CCCn1c(N)c(C(=O)CSc2nnc(N)s2)c(=O)[nH]c1=O	nt	i	i	42	i	i	43	i
Cc1ccsc1CCC(=O)O	nt	nt	nt	nt	i	nt	nt	nt
CCCn1c(N)c(C(=O)CSc2nncs2)c(=O)[nH]c1=O	nt	i	i	55	i	i	67	i
C=CCn1c(COc2ccccc2)nnc1SCC(=O)c1ccc(-c2ccccc2)cc1	nt	nt	i	i	nt	nt	nt	nt
COC(=O)Cc1c(C)c2ccc(OCC(=O)N3CCC(C)CC3)c(C)c2oc1=O	i	i	i	28.1	i	i	40.5	i
SMILES	DUSP3 inh	Vc quorum ag	CCHF vOTU inh	PrPC surface inh	PriA SSB inh	TcdB inh	PrPC TRFRET cf	LD9 tox
CCCCNS(=O)(=O)c1ccc2nc(SCC(N)=O)[nH]c2c1	i	i	i	i	i	i	nt	nt
Cc1cc(=O)n2c(n1)SC[C@@H]2CC(=O)N1CCN(c2ccccc2F)CC1	nt	nt	nt	nt	i	nt	nt	nt
Cn1c(-c2ccccc2)cnc1SCC(N)=O	i	i	i	i	i	nt	nt	nt
CCN(CC)S(=O)(=O)c1ccc(NC(=O)CSc2ncnc3ccccc23)cc1	i	i	i	47.1	i	nt	59.8	i
Cc1cc(NC(=O)COc2ccccc2F)n(-c2nc(C)c(C)c(=O)[nH]2)n1	nt	nt	nt	nt	i	nt	nt	nt
O=C(NC1CCCCC1)N1CCN(Cc2cnc3ccccn23)CC1	nt	nt	nt	nt	i	nt	nt	nt
COc1ccc(CC(=O)Nc2sccc2C#N)cc1C	nt	nt	nt	nt	i	nt	nt	nt
COc1ccc2[nH]c3c(=S)nc[nH]c3c2c1	i	i	i	84.9	i	i	104.0	i
C[C@@]12C(=O)N(c3cccc(Cl)c3)C(=O)N1[C@@H]1c3ccccc3OC[C@@H]1[C@H]2c1ccccc1	nt	i	i	i	i	i	nt	nt
CCSc1ccccc1C(=O)N1CCC(S(=O)(=O)Cc2ccco2)CC1	nt	nt	nt	nt	i	nt	nt	nt
COCCN(CCOC)C(=O)CC(=O)N(CCOC)CCOC	i	i	i	27.5	i	nt	i	i
CC(O)=C(N=O)C(=O)Nc1ccccc1	nt	nt	nt	nt	i	nt	nt	nt
COc1ccc(Cl)cc1NC(=O)NCC(OC)c1ccc(C)s1 (centres undefined)	nt	nt	nt	nt	i	nt	nt	nt
c1cc2c3c(cccc3c1)NC1(CCCC1)N2	nt	i	i	i	i	i	nt	nt
CN(C)CCCNc1nc2c(F)cccc2s1	nt	nt	nt	nt	i	nt	nt	nt
COC(=O)NN=C1CC(=NNC(=O)OC)c2ccccc21	nt	nt	nt	nt	i	nt	nt	nt
COc1cc(C(=O)Nc2ccc3c(c2)OCO3)ccc1-n1cnnn1	i	i	i	45	i	nt	32	i
O=S(=O)(Nc1ccc(Cc2ccncc2)cc1)c1ccc(Cl)cc1	i	i	i	40	i	i	38	i
O=S(=O)(/C(=C/c1ccc(C(F)(F)F)cc1)c1nc2ccccc2[nH]1)c1ccccc1	i	i	i	38	i	nt	79	97
Cc1nnc2n(-c3ccccc3)c(=O)c3c4c(sc3n12)CCCC4	i	i	i	i	i	i	nt	nt
O=C(c1cc(-c2ccccn2)nc2ccccc12)N1CCc2ccccc2C1	nt	nt	nt	nt	i	nt	nt	nt
O=C1C[C@H](NC(=O)c2cc3n(n2)CCCO3)CN1	nt	nt	nt	nt	i	nt	nt	nt
C[C@@]12C(=O)N(c3cccc(F)c3)C(=O)N1[C@@H]1c3ccccc3OC[C@@H]1[C@H]2c1ccccc1	nt	i	i	28.7	i	i	i	i
N#CC(C#N)=NNc1ccc(-n2ccc(C(F)(F)F)n2)cc1	i	i	i	32	i	i	43	39
O=C(Cc1cccs1)NCC1CN(c2ccccc2)C(=O)O1 (centres undefined)	nt	nt	nt	nt	i	nt	nt	nt
O=c1oc2ccc3ccccc3c2c2c1SC(C(F)(F)F)C2 (centres undefined)	i	i	nt	nt	i	nt	nt	nt
CCn1c(Cl)c(C=O)s/c1=N\S(=O)(=O)c1ccccc1	i	i	i	53	nt	i	102	94
N#CNC(=Nc1cccc(F)c1)SCc1ccccc1F	i	i	i	25.8	i	i	i	i
CSCCC(Nc1ncnc2ccc(Br)cc12)C(=O)O (centres undefined)	i	i	i	41.7	i	i	104.2	i
